From PubChem BioAssay (NCI)
“And” between values parts separate entries of the source, which are not always exact repeats. Equal values may be shown once. About 83,000 compounds went through this panel and 20% of them were active in at least one assay; those are over-represented in the sample as a whole.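 How to read the values: 0–100, growth inhibition (40 = 60% inhibited); 0, no net growth; -100 to 0, cell death (-40 = 40% of starting cells died; -100 = all dead).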 The source made the active and inactive calls. The calls were made as follows: active = growth percent below 10; inactive = the rest.

Experiments:
Experiment in all cases: NCI-60 one-dose screen, 48 h (100 = growth as untreated, 0 = no growth, -100 = all killed)
Conditions in all cases: 10 µM unless noted
SK-MEL-2 melanoma = system: SK-MEL-2 melanoma
EKVX NSCLC = system: EKVX NSCLC
SN12C renal = system: SN12C renal
UO-31 renal = system: UO-31 renal
TK-10 renal = system: TK-10 renal
ACHN renal = system: ACHN renal
A498 renal = system: A498 renal
MOLT-4 leukemia = system: MOLT-4 leukemia
SR leukemia = system: SR leukemia
RPMI-8226 leukemia = system: RPMI-8226 leukemia
OVCAR-8 ovarian = system: OVCAR-8 ovarian
OVCAR-5 ovarian = system: OVCAR-5 ovarian
OVCAR-4 ovarian = system: OVCAR-4 ovarian
IGROV1 ovarian = system: IGROV1 ovarian
OVCAR-3 ovarian = system: OVCAR-3 ovarian
NCI/ADR-RES ovarian = system: NCI/ADR-RES ovarian
CCRF-CEM leukemia = system: CCRF-CEM leukemia
HS 578T breast = system: HS 578T breast
CAKI-1 renal = system: CAKI-1 renal
SK-OV-3 ovarian = system: SK-OV-3 ovarian

Measured: growth

O=C(O)c1ccc2c3ccc(C(=O)O)c4c(C(=O)O)ccc(c5ccc(C(=O)O)c1c25)c43
inactive: SK-MEL-2 melanoma 91.3% | EKVX NSCLC 101% | SN12C renal 101% | UO-31 renal 85.8% | TK-10 renal 117% | ACHN renal 107% | A498 renal 108% | MOLT-4 leukemia 106% | SR leukemia 104% | RPMI-8226 leukemia 135% | OVCAR-8 ovarian 98% | OVCAR-5 ovarian 84.2% | OVCAR-4 ovarian 103% | IGROV1 ovarian 42.4% | OVCAR-3 ovarian 101% | NCI/ADR-RES ovarian 114%

CCN(CC)C(CC(=O)c1ccccc1)C(=O)c1ccccc1 (stereo not drawn)
inactive: SK-MEL-2 melanoma 110% | EKVX NSCLC 98.2% | SN12C renal 93.4% | UO-31 renal 84.1% | TK-10 renal 70.2% | ACHN renal 71.2% | A498 renal 75.1% | CCRF-CEM leukemia 30.4% | MOLT-4 leukemia 27.9% | SR leukemia 29% | RPMI-8226 leukemia 86.5% | OVCAR-8 ovarian 96.6% | OVCAR-5 ovarian 113% | OVCAR-4 ovarian 93.3% | IGROV1 ovarian 110% | OVCAR-3 ovarian 92.5% | HS 578T breast 113% | NCI/ADR-RES ovarian 101%

CC1CC(O)CC(C)(C)C1.CC1CC(O)CC(C)(C)C1.CC1CC(O)CC(C)(C)C1.CC1CC(O)CC(C)(C)C1.[Ti] (stereo not drawn)
inactive: SK-MEL-2 melanoma 93.9% | EKVX NSCLC 93.6% | SN12C renal 82% | TK-10 renal 104% | ACHN renal 111% | CAKI-1 renal 94.9% | A498 renal 106% | CCRF-CEM leukemia 112% | MOLT-4 leukemia 98.8% | SR leukemia 81.1% | RPMI-8226 leukemia 96.5% | OVCAR-8 ovarian 106% | OVCAR-5 ovarian 114% | OVCAR-4 ovarian 127% | SK-OV-3 ovarian 91.4% | IGROV1 ovarian 101% | OVCAR-3 ovarian 122% | HS 578T breast 99.9% | NCI/ADR-RES ovarian 99.1%

Nc1ccc2ccc(NS(=O)(=O)N3CCCCC3)cc2c1
active: SR leukemia 6.48% | OVCAR-3 ovarian -9.56% | NCI/ADR-RES ovarian -24.8%
inactive: SK-MEL-2 melanoma 85.4% | EKVX NSCLC 61.7% | SN12C renal 43.2% | UO-31 renal 64.8% | TK-10 renal 47.1% | ACHN renal 56.7% | CCRF-CEM leukemia 18.3% | MOLT-4 leukemia 18% | RPMI-8226 leukemia 46% | OVCAR-8 ovarian 34.2% | OVCAR-5 ovarian 56.1% | OVCAR-4 ovarian 39.2% | IGROV1 ovarian 76.3% | HS 578T breast 20.9%

O=C(c1ccccc1)C1(Br)CCCCC1
inactive: SK-MEL-2 melanoma 104% | EKVX NSCLC 87.3% | SN12C renal 93.6% | TK-10 renal 103% | ACHN renal 100% | CAKI-1 renal 89% | A498 renal 102% | CCRF-CEM leukemia 97.5% | MOLT-4 leukemia 103% | SR leukemia 149% | RPMI-8226 leukemia 98.9% | OVCAR-8 ovarian 103% | OVCAR-5 ovarian 97% | OVCAR-4 ovarian 105% | SK-OV-3 ovarian 108% | IGROV1 ovarian 97.2% | OVCAR-3 ovarian 112% | HS 578T breast 97.3% | NCI/ADR-RES ovarian 91.5%

COc1cc(NCCCCCCCNC(C)C)c2nccc(C)c2c1
inactive: SK-MEL-2 melanoma 103% and 126% | EKVX NSCLC 82.9% and 50.6% | SN12C renal 78% and 61.7% | UO-31 renal 38.4% and 47.1% | TK-10 renal 90.3% and 67.6% | ACHN renal 91.8% and 67.3% | A498 renal 80.5% and 49.2% | CCRF-CEM leukemia 92.7% | MOLT-4 leukemia 80% | SR leukemia 80.1% and 36.1% | RPMI-8226 leukemia 81.1% and 92.7% | OVCAR-8 ovarian 86.4% and 89.7% | OVCAR-5 ovarian 88.3% and 96.9% | OVCAR-4 ovarian 15.8% | IGROV1 ovarian 82.3% and 85.9% | OVCAR-3 ovarian 22.8% and 26.4% | HS 578T breast 95% and 68.8% | NCI/ADR-RES ovarian 88.1% and 84.6%

N=C(N)N1CCc2ccccc2C1
inactive: SK-MEL-2 melanoma 128% | EKVX NSCLC 66% and 97% | SN12C renal 90.8% and 99.6% | TK-10 renal 106% and 110% | ACHN renal 101% | CAKI-1 renal 74.5% and 101% | A498 renal 58.3% | CCRF-CEM leukemia 91.9% | MOLT-4 leukemia 88.3% and 106% | SR leukemia 75.1% and 93.9% | RPMI-8226 leukemia 74.5% and 80.8% | OVCAR-8 ovarian 89.9% and 103% | OVCAR-5 ovarian 88.4% | OVCAR-4 ovarian 95.4% and 117% | SK-OV-3 ovarian 101% and 107% | IGROV1 ovarian 102% | OVCAR-3 ovarian 104% and 101% | HS 578T breast 85.9% and 98.4% | NCI/ADR-RES ovarian 92.9% and 114%

C/C(=C\c1ccccc1)C(O)C(=O)c1nc2ccc([N+](=O)[O-])cc2[nH]c1=O (stereo not drawn)
inactive: SK-MEL-2 melanoma 93.6% | EKVX NSCLC 92.6% | SN12C renal 90% | TK-10 renal 109% | ACHN renal 81% | CAKI-1 renal 96% | CCRF-CEM leukemia 74.8% | MOLT-4 leukemia 91% | SR leukemia 102% | RPMI-8226 leukemia 90.2% | OVCAR-8 ovarian 96.6% | OVCAR-5 ovarian 96% | OVCAR-4 ovarian 114% | SK-OV-3 ovarian 105% | IGROV1 ovarian 102% | OVCAR-3 ovarian 113% | HS 578T breast 94.7% | NCI/ADR-RES ovarian 87.7%

CCOC(=O)c1ccc(N2C(=O)C(Cl)(c3ccccc3)C2c2ccco2)cc1 (stereo not drawn)
inactive: SK-MEL-2 melanoma 98.7% | EKVX NSCLC 61.2% | SN12C renal 95% | TK-10 renal 106% | ACHN renal 91.9% | CAKI-1 renal 71.7% | CCRF-CEM leukemia 62.3% | MOLT-4 leukemia 59.9% | SR leukemia 76.1% | RPMI-8226 leukemia 43% | OVCAR-8 ovarian 90.2% | OVCAR-5 ovarian 98.2% | OVCAR-4 ovarian 90.4% | SK-OV-3 ovarian 104% | IGROV1 ovarian 99.1% | OVCAR-3 ovarian 78.8% | NCI/ADR-RES ovarian 91.3%

NC(=O)Cc1nc(O)cc(=O)[nH]1
inactive: SK-MEL-2 melanoma 102% | EKVX NSCLC 103% | SN12C renal 96.2% | TK-10 renal 94% | ACHN renal 107% | CAKI-1 renal 99.2% | A498 renal 85.6% | CCRF-CEM leukemia 88.3% | MOLT-4 leukemia 95.6% | SR leukemia 93.5% | RPMI-8226 leukemia 85.2% | OVCAR-8 ovarian 93.8% | OVCAR-5 ovarian 109% | OVCAR-4 ovarian 113% | SK-OV-3 ovarian 89.7% | IGROV1 ovarian 109% | OVCAR-3 ovarian 109% | HS 578T breast 91.9% | NCI/ADR-RES ovarian 115%

O=C1Cc2ccccc2C(=O)N1
inactive: SK-MEL-2 melanoma 92.4% | EKVX NSCLC 99.2% | SN12C renal 96.7% | UO-31 renal 75.5% | TK-10 renal 91% | ACHN renal 82.1% | CCRF-CEM leukemia 41.1% | MOLT-4 leukemia 69.8% | SR leukemia 30.4% | RPMI-8226 leukemia 48.9% | OVCAR-8 ovarian 56.2% | OVCAR-5 ovarian 96.1% | OVCAR-4 ovarian 63.4% | SK-OV-3 ovarian 98.9% | OVCAR-3 ovarian 76.3% | HS 578T breast 103% | NCI/ADR-RES ovarian 91.8%

COc1ccc(/C=C/C(=O)O)cc1OC
inactive: SK-MEL-2 melanoma 108% and 101% | EKVX NSCLC 106% and 103% | SN12C renal 101% and 105% | TK-10 renal 102% and 92.5% | ACHN renal 104% and 112% | CAKI-1 renal 101% | A498 renal 104% | CCRF-CEM leukemia 98.1% | MOLT-4 leukemia 104% and 108% | SR leukemia 110% and 106% | RPMI-8226 leukemia 102% and 106% | OVCAR-8 ovarian 108% and 103% | OVCAR-5 ovarian 106% and 109% | OVCAR-4 ovarian 105% and 113% | SK-OV-3 ovarian 103% and 107% | OVCAR-3 ovarian 108% and 104% | HS 578T breast 103% and 102% | NCI/ADR-RES ovarian 108% and 105%

COc1ccc(-n2[nH]c3c(cnc4ccccc43)c2=O)cc1
inactive: SK-MEL-2 melanoma 79.5% and 111% | EKVX NSCLC 89% | SN12C renal 85% and 95% | TK-10 renal 90% and 93.4% | ACHN renal 95.9% and 107% | CAKI-1 renal 68.3% and 95.9% | A498 renal 93.7% and 91.9% | CCRF-CEM leukemia 101% | MOLT-4 leukemia 108% and 99.9% | RPMI-8226 leukemia 75.7% and 106% | OVCAR-8 ovarian 101% and 99.7% | OVCAR-5 ovarian 107% and 108% | OVCAR-4 ovarian 111% and 97.6% | SK-OV-3 ovarian 105% and 99.4% | IGROV1 ovarian 87.6% and 115% | OVCAR-3 ovarian 100% and 116% | HS 578T breast 117% and 97.5% | NCI/ADR-RES ovarian 78.5% and 101%
